Here are results for 24 compounds from PubChem BioAssay (Tox21).

Where “and” joins values, the source holds several entries; their conditions need not be identical. Equal values may be shown once. Inconclusive results are not listed. Some compounds were tested as several samples or in several runs, with calls that do not always agree. Calls of active or inactive are those of the source. Unless noted, calls come from the whole dose curve; as a rule, active = well fitted curve in the direction sought with a large enough effect in the repeat runs; inconclusive = weak or mixed curves; inactive = no such curve, though single readings can be large; an effect the other way counts as inactive or inconclusive.

Experiment [1] is described as follows: qHTS assay to identify aromatase inhibitors - cell viability counter screen (AID 743084;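 note: cells stimulated with testosterone during compound exposure; nearly all actives have a fitted effect of over 55% in size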). (qHTS replaces the single test concentration by a dilution series.)
The target in experiment [2] is Aryl hydrocarbon receptor (Homo sapiens) (UniProt P35869). Nature of the experiment: qHTS assay to identify small molecule that activate the aryl hydrocarbon receptor (AhR) signaling pathway (AID 743085).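 For activation: HG2L7.5c1 human HepG2 liver cells with stably integrated DRE-driven firefly reporter; series mostly up to about 70 µM.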 Note: nearly all actives have a fitted effect of over 15% in size. Note: potency is the fitted concentration of half-maximal effect. A digest of the protocol:
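HepG2 cells (HG2L7.5c1) stably carrying a firefly luciferase reporter driven by 20 dioxin responsive elements were exposed to compound for 24 h at 37C after a 5 h settling period; luminescence rise (ONE-Glo) indicated activation.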

A short description of experiment [3]: qHTS assay to identify small molecule that activate the aryl hydrocarbon receptor (AhR) signaling pathway - cell viability counter screen (AID 743086).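 Note: HepG2 liver cells carrying the AhR DRE luciferase reporter; series mostly up to about 70 µM; nearly all actives have a fitted effect of over 45% in size.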 The essentials: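 HepG2-AhR-luc (HG2L7.5c1) cells, 4000/well, were preincubated 5 h at 37C, exposed to compound in qHTS format for 24 hr at 37C, then given CellTiter-Fluor for 30 min; viability was read as fluorescence in the reporter wells.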

The target in experiment [4] is Peroxisome proliferator-activated receptor gamma (Homo sapiens) (UniProt P37231). The experiment is described as follows: qHTS assay to identify small molecule agonists of the peroxisome proliferator-activated receptor gamma (PPARg) signaling pathway (AID 743094; active = well fitted activation curve with a large enough effect in the signal ratio in the repeat runs, not every such curve was filed as active; the % refers to the signal ratio). A digest of the protocol:
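Agonist activity was taken from a beta-lactamase reporter (FRET substrate, 1 h at room temperature) in HEK293H cells carrying a PPARg UAS-bla construct. Compounds in DMSO were incubated 17 h at 37C after a 5 h cell pre-incubation.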

A short description of experiment [5]: qHTS assay for small molecule agonists of the antioxidant response element (ARE) signaling pathway (AID 743202; active = well fitted activation curve with a large enough effect in the signal ratio in the repeat runs, not every such curve was filed as active; the % refers to the signal ratio; note: potency is the fitted concentration of half-maximal effect). A digest of the protocol:
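Following a 16 h, 37 C exposure of reporter HepG2 cells (ARE-driven beta-lactamase, 2,000 cells/well) to compounds, FRET substrate was applied for 2 h at room temperature and fluorescence intensity recorded.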

Experiment [6] in a line: qHTS assay for small molecule agonists of the antioxidant response element (ARE) signaling pathway - cell viability counter screen (AID 743203; calls by dose curve; note: nearly all actives have a fitted effect of over 55% in size). The essentials:
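Viability counter screen: CellTiter-Glo luminescence, read after 30 min at room temperature, in ARE-bla HepG2 wells. Compound exposure lasted 16 h at 37C/5% CO2, following a 5 h pre-incubation of the cells after plating.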

A short description of experiment [7]: qHTS assay for small molecule activators of the heat shock response signaling pathway - cell viability counter screen (AID 743209). Note: nearly all actives have a fitted effect of over 50% in size. The essentials: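 Cytotoxicity counter screen run in the same wells as the heat-shock bla reporter assay: HeLa HSE-bla cells, 5 h compound exposure at 37 C, viability read by CellTiter-Glo luminescence.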
Experiment [8] in a line: qHTS assay for small molecule activators of the heat shock response signaling pathway (AID 743210; active = well fitted activation curve with a large enough effect in the signal ratio in the repeat runs, with a control signal flat, not every such curve was filed as active; the % refers to the signal ratio; note: potency is the fitted concentration of half-maximal effect; for activation: series mostly up to about 63 µM). A digest of the protocol:
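Heat shock element–beta-lactamase HeLa reporter cells; qHTS with compounds for 5 h at 37 C; detection by FRET substrate fluorescence after 2.5 h at RT.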

The target in experiment [9] is Peroxisome proliferator-activated receptor gamma (Homo sapiens) (UniProt P37231). The experiment is described as follows: qHTS assay to identify small molecule antagonists of the peroxisome proliferator-activated receptor gamma (PPARg) signaling pathway (AID 743191; calls by dose curve; note: nearly all actives have a fitted effect of over 30% in size; note: potency is the fitted concentration of half-maximal effect). A digest of the protocol: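 GeneBLAzer PPARg UAS-bla HEK293H cells carrying a UAS-driven beta-lactamase reporter were plated at 3000 cells/well, preincubated 5 h at 37C, then given compound for 17 h at 37C; LiveBLAzer B/G FRET substrate was read after 1 h at room temperature.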
Chain of Peroxisome proliferator-activated receptor gamma (Homo sapiens) (P37231 whole entry, looked up): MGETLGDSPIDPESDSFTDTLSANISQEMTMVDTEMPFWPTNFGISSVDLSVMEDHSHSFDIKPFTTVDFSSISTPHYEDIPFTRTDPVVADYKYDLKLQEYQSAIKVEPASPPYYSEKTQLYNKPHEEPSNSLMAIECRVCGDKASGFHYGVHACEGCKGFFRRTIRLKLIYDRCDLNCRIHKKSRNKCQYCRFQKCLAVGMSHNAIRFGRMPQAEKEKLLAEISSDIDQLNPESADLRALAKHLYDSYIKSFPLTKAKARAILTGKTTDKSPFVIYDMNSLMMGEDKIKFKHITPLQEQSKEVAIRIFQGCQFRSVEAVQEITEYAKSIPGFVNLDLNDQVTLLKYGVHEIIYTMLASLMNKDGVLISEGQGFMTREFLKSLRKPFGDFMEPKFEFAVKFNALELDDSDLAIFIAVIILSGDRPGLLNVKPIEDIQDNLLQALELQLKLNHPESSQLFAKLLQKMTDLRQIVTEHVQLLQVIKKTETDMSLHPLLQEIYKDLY

A short description of experiment [10]: qHTS assay to identify small molecule antagonists of the peroxisome proliferator-activated receptor gamma (PPARg) signaling pathway - cell viability counter screen (AID 743194). Note: nearly all actives have a fitted effect of over 55% in size. The essentials:
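PPARg-UAS-bla HEK293H cells were plated, rested 5 h at 37 C, then treated with compounds plus rosiglitazone (50 nM final) for 17 h at 37 C; viability was then read by CellTiter-Glo luminescence after 30 min at room temperature.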

Chain of Aryl hydrocarbon receptor (Homo sapiens) (P35869 whole entry, looked up): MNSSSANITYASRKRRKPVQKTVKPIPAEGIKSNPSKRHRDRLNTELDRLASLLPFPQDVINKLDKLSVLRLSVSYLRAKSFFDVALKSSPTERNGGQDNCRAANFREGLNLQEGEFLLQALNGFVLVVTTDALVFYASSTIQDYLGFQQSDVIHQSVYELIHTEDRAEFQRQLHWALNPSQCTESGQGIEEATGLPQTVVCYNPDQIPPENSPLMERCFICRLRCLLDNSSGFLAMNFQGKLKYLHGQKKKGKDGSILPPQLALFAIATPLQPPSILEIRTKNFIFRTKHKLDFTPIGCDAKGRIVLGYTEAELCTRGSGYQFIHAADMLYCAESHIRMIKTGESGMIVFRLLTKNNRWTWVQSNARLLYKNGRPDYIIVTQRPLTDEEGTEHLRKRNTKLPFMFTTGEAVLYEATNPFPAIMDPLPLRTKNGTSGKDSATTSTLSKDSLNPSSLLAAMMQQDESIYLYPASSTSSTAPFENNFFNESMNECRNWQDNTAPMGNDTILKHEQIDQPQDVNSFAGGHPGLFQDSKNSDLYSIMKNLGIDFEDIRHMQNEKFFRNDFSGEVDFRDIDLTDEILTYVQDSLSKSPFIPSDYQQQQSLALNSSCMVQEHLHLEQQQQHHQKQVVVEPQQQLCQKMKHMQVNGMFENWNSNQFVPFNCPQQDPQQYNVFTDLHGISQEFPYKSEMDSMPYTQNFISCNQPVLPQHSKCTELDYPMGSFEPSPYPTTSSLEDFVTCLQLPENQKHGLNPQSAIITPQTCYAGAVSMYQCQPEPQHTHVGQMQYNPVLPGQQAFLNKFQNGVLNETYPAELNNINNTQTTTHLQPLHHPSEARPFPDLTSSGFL

Turning to `COC(=O)Nc1cccc(OC(=O)Nc2cccc(C)c2)c1`, the Potency result in experiment [1], in experiment [6] and in [7] was “inactive” in each case. Besides, the Potency in experiment [2] was 27.3 µM (active) and 2.73 µM (active); in [5] it was 48.6 µM (active) and inactive. For the same compound, the call in experiment [3] and in experiment [4] was inactive.
For the compound `Sc1ccccc1`, the Potency entry in [1], in experiment [2], in [5], in [6] and in experiment [7] was “inactive” in each case. Moreover, the compound was classed as inactive in experiment [3]. Also, in experiment [8], the Potency is 44.3 µM (active) and inactive.
For the compound `CCCCC(CC)C(=O)Cl` (centres undefined), the Potency entry in experiment [1], in experiment [2], in experiment [9], in [5], in experiment [6] and in experiment [7] was “inactive” each time. In addition, the Potency entry in [8] is “inactive”. Also, the call in experiment [4] and in [10] was inactive.
Regarding `CCCOC(=O)c1ccccc1C(=O)OCCC`, the Potency result in experiment [1], in [2], in experiment [9], in experiment [5], in experiment [6] and in experiment [7] was “inactive” throughout. Moreover, the Potency entry in experiment [8] was “inactive”. Moreover, the outcome in experiment [4] and in experiment [10] was inactive.
Regarding `C=CC(=O)OCCCCCC(C)C`, the Potency entry in experiment [1], in experiment [2], in experiment [5], in [6], in experiment [7] and in experiment [8] was “inactive” in each case. Besides, the call in experiment [3], in experiment [4] and in experiment [10] was inactive.
Consider `CCSC(=O)N1CCCCCC1`, for which the Potency result in experiment [1], in experiment [2], in [9], in experiment [5], in [6] and in experiment [7] was “inactive” each time. Moreover, the Potency entry in experiment [8] is “inactive”. In addition, the compound was called inactive in [3] and in experiment [4].
As for `CNC(=O)O/N=C/C(C)(C)SC`, the Potency result in [1], in experiment [2], in [9], in experiment [5], in experiment [6] and in [7] was “inactive” in each case. For the same compound, the compound was called inactive in [4] and in experiment [10].
On to `Cc1cc(Cl)ccc1OC(C)C(=O)O` (centres undefined), for which the Potency entry in [1], in [2], in [9], in experiment [5], in [6] and in [7] was “inactive” in each case. In addition, the Potency entry in [8] is “inactive”. Also, in [3], the result was inactive.
Regarding `Cc1cccc(C)c1N`, the Potency result in [1], in experiment [2], in experiment [9], in experiment [5], in experiment [6] and in experiment [7] was “inactive” throughout. Moreover, the Potency result in experiment [8] was “inactive”. In addition, the call in experiment [4] and in [10] was inactive.
Turning to `Cc1ccccc1N`, the Potency entry in experiment [1], in [2], in experiment [5], in [6], in experiment [7] and in experiment [8] was “inactive” throughout. Further, the compound was called inactive in [3] and in [10].
In the case of `CC(C)CCCCCCOC(=O)c1ccccc1C(=O)OCCCCCCC(C)C`, the Potency result in [1], in experiment [2], in [5], in experiment [6], in experiment [7] and in experiment [8] was “inactive” each time. In addition, the call in [3] and in experiment [10] was inactive.
For the compound `Cc1ccc(O)c(C)c1`, the Potency result in experiment [1], in [2], in experiment [9], in [6], in experiment [7] and in experiment [8] was “inactive” in each case. Moreover, the compound was called inactive in experiment [4] and in experiment [10].
`CN(C)C(=O)C(c1ccccc1)c1ccccc1`: the Potency result in experiment [1], in experiment [2], in [9], in experiment [5], in experiment [6] and in [7] was “inactive” in each case. Also, the Potency entry in experiment [8] was “inactive”. In addition, the compound was called inactive in experiment [4] and in [10].
In the case of `Cc1ccc(N=C=O)cc1N=C=O`, the Potency result in [1], in [9], in experiment [5], in experiment [6] and in experiment [7] was “inactive” in each case. Besides, the Potency in [2] was 25 µM (active) and 1.08 µM (active). For the same compound, the compound was classed as inactive in [4].
With `CN1C(=O)CCS(=O)(=O)C1c1ccc(Cl)cc1` (centres undefined), the Potency entry in [1], in experiment [2], in experiment [5], in experiment [6], in experiment [7] and in experiment [8] was “inactive” throughout. Also, the result in experiment [3] was inactive.
As for `ClCCOCCCl`, the Potency entry in experiment [1], in [2], in experiment [9], in [5], in experiment [6] and in [7] was “inactive” each time. Moreover, the Potency entry in experiment [8] is “inactive”. The outcome in experiment [4] and in experiment [10] was inactive.
Take `CCOc1ccc(N)cc1`: the Potency result in [1], in experiment [6], in experiment [7] and in experiment [8] was “inactive” throughout. Further, the Potency in experiment [2] was 48.7 µM (active) and inactive. Moreover, the compound was classed as inactive in [3] and in experiment [10].
For the compound `CCOP(=S)(OCC)Oc1ccc([N+](=O)[O-])cc1`, the Potency entry in [1], in [9], in [5], in experiment [6], in experiment [7] and in [8] was “inactive” in each case. For the same compound, the Potency in experiment [2] was 31 µM (active) and 10.6 µM (active). For the same compound, the outcome in [4] and in [10] was inactive.
Regarding `Cc1cccc(C)c1NC(=O)CN1CCCC1=O`, the Potency entry in experiment [1], in experiment [2], in experiment [9], in experiment [5], in experiment [6] and in experiment [7] was “inactive” each time. Also, the result in experiment [4] was inactive.
For `NNc1ccccc1`, the Potency entry in experiment [1], in [5], in experiment [6], in experiment [7] and in [8] was “inactive” throughout. The result in [4] and in experiment [10] was inactive. Also, the Potency in [9] was 13.8 µM (active) and inactive.
Regarding `O=[N+]([O-])c1ccc(Cl)cc1`, the Potency entry in experiment [1], in experiment [2], in experiment [5], in experiment [6], in experiment [7] and in experiment [8] was “inactive” throughout. Besides, the compound was classed as inactive in [10].
`O=C(O)C(Br)Br`: the Potency result in experiment [1], in [9], in experiment [6], in experiment [7] and in experiment [8] was “inactive” each time. Also, in experiment [4], the call was inactive. Besides, the Potency in [5] is 86.3 nM (active).
For `CNC(=O)O/N=C/C(C)(C)S(C)=O` (centres undefined), the Potency entry in experiment [1], in [9], in experiment [5], in experiment [6], in experiment [7] and in [8] was “inactive” each time. The outcome in [3] and in experiment [4] was inactive.
Take `Nc1nc(N)nc(NC2CC2)n1`: the Potency entry in experiment [1], in [2], in [6] and in experiment [7] was “inactive” each time. In addition, in [8], the Potency result is “inactive and 43.6 µM (active)”.
